PKM2 act – activators of human pyruvate kinase M2; hit rate 0.34% among 260,000; Potency, µM (doses to about 57.5 µM), most hits filed as activators; AID 1631; purified PKM2, Kinase-Glo ATP luminescence, activation; response scale: 0% is enzyme alone, no compound; also: nearly all actives have a fitted effect of over 55% in size
Target sequence (P14618 whole entry, looked up): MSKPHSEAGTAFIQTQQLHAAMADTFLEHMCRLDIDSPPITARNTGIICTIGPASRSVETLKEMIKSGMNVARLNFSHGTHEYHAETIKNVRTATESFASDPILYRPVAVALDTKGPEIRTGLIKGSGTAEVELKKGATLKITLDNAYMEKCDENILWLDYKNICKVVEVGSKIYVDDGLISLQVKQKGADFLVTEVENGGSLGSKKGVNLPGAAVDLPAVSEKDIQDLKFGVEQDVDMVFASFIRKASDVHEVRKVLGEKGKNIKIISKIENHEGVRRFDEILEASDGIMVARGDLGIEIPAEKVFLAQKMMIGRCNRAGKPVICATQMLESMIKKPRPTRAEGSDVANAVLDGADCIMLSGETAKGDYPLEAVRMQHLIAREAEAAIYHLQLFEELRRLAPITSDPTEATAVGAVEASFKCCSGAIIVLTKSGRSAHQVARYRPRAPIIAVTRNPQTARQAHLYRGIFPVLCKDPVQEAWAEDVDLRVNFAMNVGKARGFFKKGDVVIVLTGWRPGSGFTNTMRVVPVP
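ATP formation by purified human PK-M2, quantified via coupled luciferase luminescence after 1 h at room temperature with 0.1 mM ADP and 0.5 mM PEP final.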
RORgamma inh – inhibitors of mouse ROR gamma transcriptional activity | Potency, µM (titrated, usually from 53.6 µM), hits mostly inhibitors | Drosophila S2 Gal4-RORgamma UAS-luciferase reporter, 20 h | P51450 | hit rate 5.4% among 310,000; also: nearly all actives have a fitted effect of over 60% in size
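A Gal4/UAS one-hybrid system in insect cells: metallothionein-promoter Gal4–ROR gamma fusion plus Photinus luciferase reporter. Copper sulfate 700 uM final, 20 hr ambient incubation, luminescent detection after 10 min with reagent.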
Six1-Eya2 inh – inhibitors of human Six1/Eya2 interaction; AID 651725; hit rate 0.56% among 360,000; AlphaScreen GST-Six1/His-Eya2 binding, biochemical; stronger effect = lower value; activity change, % (concentration not given with the values); in the data active = activity change below about -65%; inconclusive = mostly about -30% to -63%
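Homogeneous AlphaScreen proximity assay pairing GST-Six1 with His-tagged Eya2 (added as 5X mix: 250 nM and 500 nM) in 50 mM Tris pH 8.0, 300 mM NaCl, 1 mM TCEP. Glutathione donor and nickel acceptor beads; 1 h, 37 °C, dark.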
CtBP-E1A inh – inhibitors of CtBP/E1A interaction | AID 651724 | hit rate 0.49% among 340,000 | activity change, % (test concentration not listed) | AlphaScreen GST-E1A/His-CtBP binding, 1536-well; stronger effect = lower value; in the data active = activity change below about -65%; inconclusive = mostly about -30% to -63%
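GST-E1A and His-tagged CtBP (125 nM each as 5X stock) were preincubated with pin-transferred compound for 2 h at 37 °C in the dark, then glutathione donor and nickel acceptor beads were added for 1 h before AlphaScreen reading.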
Gal4-VP16 FLuc – counter-screen for ROR gamma inhibitors: Gal4-VP16 reporter. hit rate 3.5% among 310,000. AID 2546. Drosophila S2 Gal4-VP16 UAS-luciferase, luminescence, 20 h. Potency, µM (titrated, usually from 53.6 µM), most hits filed as inhibitors;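 also: Gal4-VP16 expression switched on by copper sulfate through the metallothionein promoter; nearly all actives have a fitted effect of over 50% in size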
Large screens that a line does not name were inactive. Only some compounds are listed: those with a hit (about 5.6% of all), similar ones and a draw of the others. Unless noted, calls follow the shape of the dose curve; as a rule, active = well fitted curve in the direction sought with a large enough effect; inconclusive = small, poorly fitted or top-dose-only effect, or another doubt; inactive = no such curve, though single readings can be large; an effect the other way counts as inactive or inconclusive.

COc1ccc(C(C)(C)C)cc1NC(=O)c1ccoc1C	RORgamma inh 2.2µM, Gal4-VP16 FLuc inconclusive
COc1ccc(/C=N\NC(=O)c2cccc([N+](=O)[O-])c2)cc1Cn1cc([N+](=O)[O-])cn1	none (no result: Six1-Eya2 inh, CtBP-E1A inh)
NC(=S)N/N=C/c1c(O)ccc2ccccc12	RORgamma inh 1.1µM, Six1-Eya2 inh -91, Gal4-VP16 FLuc 4µM (no result: CtBP-E1A inh)
CC(=O)Oc1ccc(-c2csc(Nc3cccc(C)n3)n2)cc1	RORgamma inh 3.2µM, Gal4-VP16 FLuc 10µM
CC12CCC(=O)N1C(C(=O)NNC(=O)c1ccccc1Cl)CS2 (stereo unspecified)	none (no result: PKM2 act, RORgamma inh, CtBP-E1A inh, Gal4-VP16 FLuc)
Cc1cc(C(=O)C(C)OC(=O)c2ccc(NC(=O)CC#N)cc2)c(C)n1-c1ccccc1 (stereo unspecified)	none (no result: PKM2 act, RORgamma inh, Gal4-VP16 FLuc)
CC(C)COc1ccc(-c2nn(-c3ccccc3)cc2C(=O)Nc2nccs2)cc1	RORgamma inh 2.51µM, Gal4-VP16 FLuc 4.47µM
Cc1cc(SCn2nnc3ccccc3c2=O)nc2ccccc12	none
CSCSC1=C(C#N)C(c2ccc(Cl)cc2)C(C(C)=O)=C(C)N1 (stereo unspecified)	RORgamma inh 14.1µM, Gal4-VP16 FLuc inconclusive (no result: Six1-Eya2 inh, CtBP-E1A inh)
Cc1ccc(NC(=S)NNC(=S)Nc2cccc(C(F)(F)F)c2)cc1	none
CCn1ncc(C2=NOC(C(=O)Nc3ccc(C)cc3)C2)c1C (stereo unspecified)	none
CCCCn1cnc2cc(C)c(C)cc21	RORgamma inh 4µM, Gal4-VP16 FLuc inconclusive
Cc1cc(C)n(-c2cccc(CN(C)Cc3nc(-c4cnccn4)no3)c2)n1	none
CCN(CC(=O)NCc1ccc(F)cc1)Cc1nc2ccccc2c(=O)[nH]1	RORgamma inh 4µM, Gal4-VP16 FLuc 10µM
CCN1CCN(C(=O)c2c(-c3c(Cl)cccc3Cl)noc2C)CC1	none
COc1cc(/C=C2\C(=N)N3N=C(S(C)(=O)=O)SC3=NC2=O)ccc1OCCOc1ccccc1C	none (no result: PKM2 act)
COc1ccc(N=NC2C(=O)N(c3ccccc3)N=C2C)cc1 (stereo unspecified)	Six1-Eya2 inh -73.3, CtBP-E1A inh inconclusive (no result: PKM2 act)
S=C(Nc1ccccn1)Nc1ccccc1Cl	none
CC(=O)NC(Cc1cccc(F)c1)C(=O)NC1CCN(C(=O)c2ccc(C)cc2)CC1 (stereo unspecified)	none
CCC(C)NC(=S)Nc1ccc2nc(N3CCN(CC)CC3)cc(C)c2c1 (stereo unspecified)	RORgamma inh inconclusive
O=C1N/C(=N\N=C\c2ccccn2)SC1Cc1cccc(SC(F)F)c1 (stereo unspecified)	RORgamma inh 1.78µM, Gal4-VP16 FLuc 3.16µM
CC(=O)O[C@H]1C(=O)[C@@]2(C)C([C@H](OC(=O)c3ccccc3)[C@]3(O)C[C@H](OC(=O)[C@H](O)[C@@H](NC(=O)c4ccccc4)c4ccccc4)C(C)=C1C3(C)C)[C@]1(OC(C)=O)CO[C@@H]1C[C@H]2O (stereo partly specified)	RORgamma inh inconclusive, Gal4-VP16 FLuc 20µM
CCOP(=O)(OCC)C(C#N)=C1SCN(c2ccc(Cl)cc2)CS1	RORgamma inh 14.1µM, Six1-Eya2 inh inconclusive, CtBP-E1A inh inconclusive, Gal4-VP16 FLuc inconclusive
COc1ccc(Cl)cc1NC(=O)CN1CCN(Cc2ccccc2)CC1	none
Cc1ccc(S(=O)(=O)N2CCOCC2)cc1C(=O)Nc1nc2ccccc2[nH]1	RORgamma inh 15.8µM, Gal4-VP16 FLuc 17.8µM
O=C(NC1CCCCC1)C1COc2ccccc2O1 (stereo unspecified)	none (no result: PKM2 act, RORgamma inh, Gal4-VP16 FLuc)
Oc1ccc(C=NNc2ccccn2)c(O)c1	Six1-Eya2 inh -91.0 (no result: PKM2 act, RORgamma inh, Gal4-VP16 FLuc)
CN(C)c1ccc(N2C(=NC(=O)c3ccccc3)SC3CS(=O)(=O)CC32)cc1 (stereo unspecified)	none (no result: PKM2 act)
NS(=O)(=O)c1ccc(CNC(=S)NCc2ccc(F)cc2)cc1	none
O=C(c1cc(COc2ccc(F)c(F)c2)on1)N1CCN(C2CCCCC2)C(=O)C1	RORgamma inh inconclusive (no result: PKM2 act, CtBP-E1A inh)
O=[N+]([O-])c1cc(O)c2ncccc2c1	PKM2 act inconclusive, RORgamma inh 0.89µM, Six1-Eya2 inh -83, CtBP-E1A inh -94
CNC(=S)N/N=C/c1ccc(OCC(=O)Nc2c(C)cc(C)cc2C)c(OC)c1	RORgamma inh 14µM, Gal4-VP16 FLuc 13µM
O=S1(=O)N=C(N(CCO)/N=C/c2ccncc2)c2ccccc21	Six1-Eya2 inh -80, CtBP-E1A inh -78
CCCc1c(-c2cccc(Br)c2)ncn1Cc1ccccc1OC	none (no result: PKM2 act, RORgamma inh, Gal4-VP16 FLuc)
CCNC(=S)NNC(=O)c1cccnc1	none
COc1ccccc1/C=C/C=N/NC(=O)c1cc(-c2ccco2)[nH]n1	RORgamma inh 11µM, Gal4-VP16 FLuc inconclusive
COc1cc(/C=N/N=C2/NC(=O)C(Cc3ccccc3)S2)ccc1O (stereo unspecified)	RORgamma inh 14.1µM, Gal4-VP16 FLuc inconclusive
CCN(CC(=O)Nc1cccc(F)c1)Cc1nc2ccccc2c(=O)[nH]1	RORgamma inh inconclusive, Gal4-VP16 FLuc inconclusive
C/C(CC(=O)Nc1cccc(Br)c1)=N\NC(=O)c1ccc(O)cc1O	RORgamma inh 0.89µM, Gal4-VP16 FLuc inconclusive (no result: PKM2 act)
COc1ccc(/C=c2\s/c(=C/C(=O)c3ccc(C)cc3)[nH]c2=O)cc1OC	RORgamma inh 12.6µM, Gal4-VP16 FLuc inconclusive
C=CCOc1ccc(C(=O)O)cc1Cl	none
Cc1cc2ncn(CCOc3ccccc3)c2cc1C	RORgamma inh 13µM
COc1ccc(CC(=O)NCC(=O)N/N=C(/C)c2ccco2)cc1	none
Cc1ccc(O)c(-c2cc(-c3ccccc3C)[nH]n2)c1	RORgamma inh 11.2µM, Gal4-VP16 FLuc 11.2µM
O=C(Nc1cccc(S(=O)(=O)N2CCCC2)c1)c1ccc2c(=O)n3c(nc2c1)CCCCC3	none
CCc1c(C(C)S(=O)(=O)c2ccc(C)cc2)[nH]c(=O)n1-c1ccc(C)cc1 (stereo unspecified)	RORgamma inh inconclusive
O=C(c1ccccc1F)N(Cc1nc2ccccc2c(=O)[nH]1)C1CCCC1	RORgamma inh 2.8µM, Gal4-VP16 FLuc 7.9µM (no result: CtBP-E1A inh)
Cc1cccnc1Nc1nc(-c2ccccn2)cs1	RORgamma inh 0.022µM, Six1-Eya2 inh -78, CtBP-E1A inh -95, Gal4-VP16 FLuc inconclusive
COCc1ccc(C(=O)NC2CCCc3c2cnn3-c2cc(C)cc(C)c2)s1 (stereo unspecified)	Gal4-VP16 FLuc inconclusive
Cc1c(-c2ccc(Br)cc2)nc2ccccn12	RORgamma inh 10µM, Gal4-VP16 FLuc inconclusive
C/C(=N\NC(=S)Nc1cc(S(=O)(=O)N2CCOCC2)ccc1Cl)c1ccc(N2CCOCC2)cc1	RORgamma inh 2.8µM, Gal4-VP16 FLuc 11µM
c1cc2c(cc1C1=NNC(=NC3CC3)SC1)OCCO2	RORgamma inh 2.5µM, Gal4-VP16 FLuc 2.2µM (no result: CtBP-E1A inh)
Cc1ccccc1NC(=S)Nc1ccccn1	RORgamma inh 0.5µM, Gal4-VP16 FLuc 1.6µM (no result: CtBP-E1A inh)
O=C1C2CCCCN2C(=O)N1CCCCN1CCN(c2cccc(Br)c2)CC1 (stereo unspecified)	none (no result: RORgamma inh, Gal4-VP16 FLuc)
C/C(=N\NC(=O)c1ccncc1)c1cc2ccccc2oc1=O	RORgamma inh 7.9µM, Six1-Eya2 inh -80, Gal4-VP16 FLuc 13µM

Screens from PubChem.
